How the values were obtained:
[1] = molecular target: Tyrosine-protein kinase receptor UFO (Homo sapiens) (UniProt P30530); settings: at 1 µM
[2] = molecular target: Tyrosine-protein kinase Blk (Homo sapiens) (UniProt P51451); settings: at 0.1 µM
[3] = molecular target: Tyrosine-protein kinase Blk (Homo sapiens) (UniProt P51451); settings: at 1 µM
[4] = molecular target: T1, Cytoplasmic tyrosine-protein kinase BMX (Homo sapiens) (UniProt P51813); settings: at 0.1 µM
T1 sequence (whole entry): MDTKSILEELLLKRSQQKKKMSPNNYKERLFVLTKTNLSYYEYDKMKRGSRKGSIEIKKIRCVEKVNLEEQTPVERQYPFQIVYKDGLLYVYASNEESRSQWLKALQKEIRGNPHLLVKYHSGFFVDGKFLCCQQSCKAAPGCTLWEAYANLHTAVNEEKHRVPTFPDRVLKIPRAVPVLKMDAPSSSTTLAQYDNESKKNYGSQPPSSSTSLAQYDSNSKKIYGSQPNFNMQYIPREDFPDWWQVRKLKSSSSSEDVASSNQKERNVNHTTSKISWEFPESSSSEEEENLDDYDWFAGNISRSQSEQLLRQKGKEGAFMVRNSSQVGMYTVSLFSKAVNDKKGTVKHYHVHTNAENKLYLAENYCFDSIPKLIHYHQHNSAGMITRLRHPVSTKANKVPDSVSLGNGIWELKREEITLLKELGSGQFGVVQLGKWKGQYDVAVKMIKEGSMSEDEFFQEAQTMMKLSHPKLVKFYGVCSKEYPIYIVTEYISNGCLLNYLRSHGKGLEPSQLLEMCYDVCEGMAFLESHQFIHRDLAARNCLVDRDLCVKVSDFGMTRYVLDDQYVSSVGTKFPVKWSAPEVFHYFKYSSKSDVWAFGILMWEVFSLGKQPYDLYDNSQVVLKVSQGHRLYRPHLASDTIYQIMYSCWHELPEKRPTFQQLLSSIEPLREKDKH

[5] = molecular target: T1, Cytoplasmic tyrosine-protein kinase BMX (Homo sapiens); settings: at 1 µM
[6] = molecular target: Protein-tyrosine kinase 6 (Homo sapiens) (UniProt Q13882); settings: at 0.1 µM
Chain of Protein-tyrosine kinase 6 (Homo sapiens) (Q13882 whole entry, looked up): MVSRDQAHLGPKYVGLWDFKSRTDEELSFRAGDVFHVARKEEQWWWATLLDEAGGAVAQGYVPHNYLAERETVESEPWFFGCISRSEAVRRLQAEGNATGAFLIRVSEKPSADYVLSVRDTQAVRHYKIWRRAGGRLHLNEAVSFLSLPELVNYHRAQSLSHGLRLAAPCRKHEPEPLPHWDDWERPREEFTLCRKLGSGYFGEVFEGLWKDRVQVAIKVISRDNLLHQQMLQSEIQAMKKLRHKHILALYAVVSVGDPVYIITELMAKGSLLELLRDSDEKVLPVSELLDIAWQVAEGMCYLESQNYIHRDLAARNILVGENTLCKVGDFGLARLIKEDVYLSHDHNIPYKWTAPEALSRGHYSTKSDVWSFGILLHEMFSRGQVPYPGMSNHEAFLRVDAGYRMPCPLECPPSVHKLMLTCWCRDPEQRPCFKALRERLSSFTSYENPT

[7] = molecular target: Protein-tyrosine kinase 6 (Homo sapiens) (UniProt Q13882); settings: at 1 µM
[8] = molecular target: Tyrosine-protein kinase BTK (Homo sapiens) (UniProt Q06187); settings: at 0.1 µM
[9] = molecular target: Tyrosine-protein kinase BTK (Homo sapiens) (UniProt Q06187); settings: at 1 µM
[10] = molecular target: Tyrosine-protein kinase CSK (Homo sapiens) (UniProt P41240); settings: at 0.1 µM
Chain of Tyrosine-protein kinase CSK (Homo sapiens) (P41240 2-450 limits assumed): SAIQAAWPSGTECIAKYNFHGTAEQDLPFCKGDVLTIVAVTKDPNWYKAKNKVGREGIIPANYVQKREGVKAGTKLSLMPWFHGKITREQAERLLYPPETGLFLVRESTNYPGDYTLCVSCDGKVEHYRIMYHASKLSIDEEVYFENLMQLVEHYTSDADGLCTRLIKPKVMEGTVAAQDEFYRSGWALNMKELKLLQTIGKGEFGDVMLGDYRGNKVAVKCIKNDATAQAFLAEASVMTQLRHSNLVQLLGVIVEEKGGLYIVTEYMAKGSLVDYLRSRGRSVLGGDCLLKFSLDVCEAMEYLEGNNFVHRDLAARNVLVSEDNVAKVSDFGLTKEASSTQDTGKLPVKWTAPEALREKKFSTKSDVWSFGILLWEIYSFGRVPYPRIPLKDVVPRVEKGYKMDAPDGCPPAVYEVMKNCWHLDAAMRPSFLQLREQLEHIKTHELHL

[11] = molecular target: Tyrosine-protein kinase CSK (Homo sapiens) (UniProt P41240); settings: at 1 µM
[12] = molecular target: T2, Discoidin domain-containing receptor 2 (Homo sapiens) (UniProt Q16832); settings: at 0.1 µM
T2 sequence (whole entry): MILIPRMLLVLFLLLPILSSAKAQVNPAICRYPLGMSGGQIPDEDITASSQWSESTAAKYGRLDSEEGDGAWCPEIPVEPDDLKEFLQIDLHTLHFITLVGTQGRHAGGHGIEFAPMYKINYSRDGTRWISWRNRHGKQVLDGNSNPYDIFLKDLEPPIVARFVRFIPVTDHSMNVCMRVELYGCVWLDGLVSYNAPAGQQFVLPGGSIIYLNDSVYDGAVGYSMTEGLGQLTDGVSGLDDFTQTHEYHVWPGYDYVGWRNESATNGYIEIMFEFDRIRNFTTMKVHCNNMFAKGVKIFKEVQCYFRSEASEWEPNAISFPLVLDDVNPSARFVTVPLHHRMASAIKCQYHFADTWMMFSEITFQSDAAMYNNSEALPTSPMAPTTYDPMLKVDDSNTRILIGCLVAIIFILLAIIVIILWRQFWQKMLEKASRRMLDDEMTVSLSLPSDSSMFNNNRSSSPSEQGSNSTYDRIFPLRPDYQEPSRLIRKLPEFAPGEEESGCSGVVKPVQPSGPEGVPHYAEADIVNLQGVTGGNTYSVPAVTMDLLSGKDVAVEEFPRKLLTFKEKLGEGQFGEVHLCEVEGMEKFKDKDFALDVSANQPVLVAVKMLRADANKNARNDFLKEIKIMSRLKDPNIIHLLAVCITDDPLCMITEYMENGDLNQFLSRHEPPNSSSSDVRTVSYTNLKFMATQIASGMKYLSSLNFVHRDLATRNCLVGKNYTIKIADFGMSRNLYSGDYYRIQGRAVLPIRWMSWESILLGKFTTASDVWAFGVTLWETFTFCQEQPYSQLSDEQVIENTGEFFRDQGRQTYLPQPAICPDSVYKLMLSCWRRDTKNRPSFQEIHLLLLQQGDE

[13] = molecular target: T2, Discoidin domain-containing receptor 2 (Homo sapiens); settings: at 1 µM
[14] = molecular target: Epidermal growth factor receptor (Homo sapiens) (UniProt P00533); settings: at 0.1 µM
Chain of Epidermal growth factor receptor (Homo sapiens) (P00533 whole entry): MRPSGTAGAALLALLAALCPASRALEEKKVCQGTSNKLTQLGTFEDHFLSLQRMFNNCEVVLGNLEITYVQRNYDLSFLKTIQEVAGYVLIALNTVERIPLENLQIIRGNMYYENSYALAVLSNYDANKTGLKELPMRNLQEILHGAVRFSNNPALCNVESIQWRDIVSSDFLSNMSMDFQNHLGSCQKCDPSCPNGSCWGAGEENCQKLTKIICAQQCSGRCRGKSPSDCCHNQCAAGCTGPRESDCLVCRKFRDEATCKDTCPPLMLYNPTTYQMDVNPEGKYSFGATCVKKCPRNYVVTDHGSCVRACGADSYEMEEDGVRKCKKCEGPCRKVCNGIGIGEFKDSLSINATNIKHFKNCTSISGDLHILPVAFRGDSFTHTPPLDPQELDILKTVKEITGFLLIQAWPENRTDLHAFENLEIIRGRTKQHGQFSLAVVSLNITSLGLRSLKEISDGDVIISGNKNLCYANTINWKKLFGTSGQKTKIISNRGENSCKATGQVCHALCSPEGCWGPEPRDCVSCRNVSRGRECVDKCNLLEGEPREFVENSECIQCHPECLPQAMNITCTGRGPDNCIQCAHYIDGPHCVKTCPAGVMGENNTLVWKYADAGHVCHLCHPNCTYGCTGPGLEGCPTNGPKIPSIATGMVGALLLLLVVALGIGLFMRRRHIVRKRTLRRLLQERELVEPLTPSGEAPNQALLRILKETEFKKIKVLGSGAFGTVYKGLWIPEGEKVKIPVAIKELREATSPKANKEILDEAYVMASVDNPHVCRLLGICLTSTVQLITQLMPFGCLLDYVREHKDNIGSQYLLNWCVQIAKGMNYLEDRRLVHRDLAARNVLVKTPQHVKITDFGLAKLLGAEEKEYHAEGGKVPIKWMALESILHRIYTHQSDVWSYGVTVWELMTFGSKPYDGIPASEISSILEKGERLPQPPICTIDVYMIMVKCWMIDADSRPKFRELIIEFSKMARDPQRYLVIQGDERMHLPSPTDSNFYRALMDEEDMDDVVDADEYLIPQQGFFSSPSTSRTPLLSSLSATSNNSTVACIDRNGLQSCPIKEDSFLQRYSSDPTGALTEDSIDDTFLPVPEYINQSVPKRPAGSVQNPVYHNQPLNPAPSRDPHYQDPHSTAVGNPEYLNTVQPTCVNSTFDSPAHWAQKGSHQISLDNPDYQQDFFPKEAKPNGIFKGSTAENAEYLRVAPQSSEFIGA

[15] = molecular target: Epidermal growth factor receptor (Homo sapiens) (UniProt P00533); settings: at 1 µM
[16] = tested on: Epidermal growth factor receptor (Homo sapiens), P00533 [L858R]; settings: at 0.1 µM
Chain of Epidermal growth factor receptor (Homo sapiens), P00533 [L858R] (P00533 whole entry L858R): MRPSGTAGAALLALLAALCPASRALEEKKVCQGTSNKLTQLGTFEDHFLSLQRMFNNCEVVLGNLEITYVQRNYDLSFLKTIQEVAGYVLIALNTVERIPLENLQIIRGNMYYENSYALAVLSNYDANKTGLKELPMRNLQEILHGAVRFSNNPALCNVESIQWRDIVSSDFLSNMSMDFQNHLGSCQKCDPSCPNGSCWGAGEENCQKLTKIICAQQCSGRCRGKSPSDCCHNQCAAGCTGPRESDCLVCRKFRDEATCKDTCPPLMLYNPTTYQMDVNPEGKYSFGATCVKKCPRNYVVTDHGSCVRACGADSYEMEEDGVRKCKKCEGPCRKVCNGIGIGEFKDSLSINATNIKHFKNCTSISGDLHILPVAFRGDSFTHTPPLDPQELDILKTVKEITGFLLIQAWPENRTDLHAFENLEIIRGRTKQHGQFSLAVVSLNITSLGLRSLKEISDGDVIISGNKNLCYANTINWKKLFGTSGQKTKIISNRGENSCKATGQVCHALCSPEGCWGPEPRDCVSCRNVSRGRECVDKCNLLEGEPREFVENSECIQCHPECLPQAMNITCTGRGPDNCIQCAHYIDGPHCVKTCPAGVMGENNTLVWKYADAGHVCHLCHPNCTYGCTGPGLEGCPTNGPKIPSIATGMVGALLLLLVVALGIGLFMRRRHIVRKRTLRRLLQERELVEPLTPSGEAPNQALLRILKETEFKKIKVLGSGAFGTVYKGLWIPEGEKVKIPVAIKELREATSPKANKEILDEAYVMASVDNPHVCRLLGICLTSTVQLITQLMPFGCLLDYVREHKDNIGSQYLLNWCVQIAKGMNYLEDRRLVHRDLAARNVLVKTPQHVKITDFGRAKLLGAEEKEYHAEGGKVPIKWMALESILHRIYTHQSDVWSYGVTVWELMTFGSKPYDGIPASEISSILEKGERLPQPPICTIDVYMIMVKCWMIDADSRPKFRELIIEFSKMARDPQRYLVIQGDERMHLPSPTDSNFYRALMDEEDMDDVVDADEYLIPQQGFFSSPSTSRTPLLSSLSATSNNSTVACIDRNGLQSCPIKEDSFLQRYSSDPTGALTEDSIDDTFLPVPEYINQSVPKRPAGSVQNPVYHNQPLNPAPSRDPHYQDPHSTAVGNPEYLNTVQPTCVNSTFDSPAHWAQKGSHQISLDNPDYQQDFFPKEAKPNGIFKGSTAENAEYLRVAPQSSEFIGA

[17] = tested on: Epidermal growth factor receptor (Homo sapiens), P00533 [L858R]; settings: at 1 µM
[18] = tested on: Epidermal growth factor receptor (Homo sapiens), P00533 [L861Q]; settings: at 0.1 µM
[19] = tested on: Epidermal growth factor receptor (Homo sapiens), P00533 [L861Q]; settings: at 1 µM
[20] = tested on: Epidermal growth factor receptor (Homo sapiens), P00533 [T790M]; settings: at 0.1 µM
Chain of Epidermal growth factor receptor (Homo sapiens), P00533 [T790M] (P00533 whole entry T790M): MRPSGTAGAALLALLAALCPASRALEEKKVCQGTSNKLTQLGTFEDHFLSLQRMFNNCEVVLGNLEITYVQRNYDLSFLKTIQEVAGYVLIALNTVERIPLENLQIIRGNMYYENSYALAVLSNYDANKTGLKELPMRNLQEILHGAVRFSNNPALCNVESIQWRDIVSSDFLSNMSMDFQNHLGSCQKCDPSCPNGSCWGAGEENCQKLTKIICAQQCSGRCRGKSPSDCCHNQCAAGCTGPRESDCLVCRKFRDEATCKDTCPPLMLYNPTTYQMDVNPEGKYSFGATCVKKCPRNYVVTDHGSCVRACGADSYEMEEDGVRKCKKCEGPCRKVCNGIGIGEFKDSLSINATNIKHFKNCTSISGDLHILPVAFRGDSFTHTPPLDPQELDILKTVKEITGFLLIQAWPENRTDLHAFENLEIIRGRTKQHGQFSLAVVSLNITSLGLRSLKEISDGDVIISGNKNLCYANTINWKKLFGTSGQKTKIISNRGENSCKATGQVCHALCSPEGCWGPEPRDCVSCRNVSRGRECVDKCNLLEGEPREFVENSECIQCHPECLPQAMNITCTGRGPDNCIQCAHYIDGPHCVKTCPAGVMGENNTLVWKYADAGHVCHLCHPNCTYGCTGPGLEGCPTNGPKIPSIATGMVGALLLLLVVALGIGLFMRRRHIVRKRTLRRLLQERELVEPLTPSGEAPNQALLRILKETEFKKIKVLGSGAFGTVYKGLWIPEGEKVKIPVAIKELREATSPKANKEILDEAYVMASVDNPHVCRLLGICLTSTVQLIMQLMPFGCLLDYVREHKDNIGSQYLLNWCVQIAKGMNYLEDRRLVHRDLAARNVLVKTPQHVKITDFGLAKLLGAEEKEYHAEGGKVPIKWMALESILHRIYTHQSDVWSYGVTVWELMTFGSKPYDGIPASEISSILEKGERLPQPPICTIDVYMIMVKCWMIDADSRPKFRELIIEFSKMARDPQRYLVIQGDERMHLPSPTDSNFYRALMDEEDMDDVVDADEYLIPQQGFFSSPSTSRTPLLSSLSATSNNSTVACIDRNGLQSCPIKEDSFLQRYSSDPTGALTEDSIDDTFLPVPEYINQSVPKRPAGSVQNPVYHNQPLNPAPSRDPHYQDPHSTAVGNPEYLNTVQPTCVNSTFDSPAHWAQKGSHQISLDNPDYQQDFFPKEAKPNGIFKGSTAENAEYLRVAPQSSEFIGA

Chain of Tyrosine-protein kinase Blk (Homo sapiens) (P51451 2-505 limits assumed): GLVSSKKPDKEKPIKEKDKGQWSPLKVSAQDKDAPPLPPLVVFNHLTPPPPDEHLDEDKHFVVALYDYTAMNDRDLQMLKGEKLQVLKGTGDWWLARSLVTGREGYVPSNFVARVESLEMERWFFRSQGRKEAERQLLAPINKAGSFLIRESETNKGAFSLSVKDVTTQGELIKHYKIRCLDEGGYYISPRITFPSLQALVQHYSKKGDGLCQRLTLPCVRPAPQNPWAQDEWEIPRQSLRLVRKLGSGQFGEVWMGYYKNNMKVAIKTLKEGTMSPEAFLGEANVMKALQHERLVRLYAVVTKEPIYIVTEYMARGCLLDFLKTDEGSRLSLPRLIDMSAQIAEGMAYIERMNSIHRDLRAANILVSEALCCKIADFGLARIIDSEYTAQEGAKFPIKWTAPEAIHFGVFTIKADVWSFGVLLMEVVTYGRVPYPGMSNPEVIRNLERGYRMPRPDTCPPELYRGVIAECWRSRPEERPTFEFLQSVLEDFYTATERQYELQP

SMILES	inhibition [1]	inhibition [2]	inhibition [3]	inhibition [4]	inhibition [5]	inhibition [6]	inhibition [7]	inhibition [8]	inhibition [9]	inhibition [10]	inhibition [11]	inhibition [12]	inhibition [13]	inhibition [14]	inhibition [15]	inhibition [16]	inhibition [17]	inhibition [18]	inhibition [19]	inhibition [20]
COc1cc(/C=N/Nc2ncnc3[nH]ncc23)ccc1O	-3.87%	9.75%	59.7%	2.08%	32.4%	5.52%	30.3%	1.57%	7.64%	7.17%	24.9%	1.42%	2.31%	2.77%	8.71%	4.32%	7.89%	2.91%	4.72%	1.39%
CS(=O)(=O)CCNCc1coc(-c2ccc3ncnc(Nc4ccc(OCc5ccccc5)cc4)c3c2)c1	0.06%	2.9%	11.5%	4.64%	6.49%	-1.1%	10.9%	-0.04%	2.66%	0.42%	5.24%	1.75%	1.8%	80.3%	92.2%	30.6%	82.5%	39.1%	76%	2.61%
COc1ccc(-c2nn3ncccc3c2-c2ccnc(Nc3ccc4c(c3)OCCO4)n2)cc1	8.45%	5.51%	39.5%	0.12%	8.65%	12%	67.5%	0.65%	3.53%	-0.27%	2.25%	17.7%	79.8%	0.51%	34.1%	8.22%	57.4%	5.78%	34.3%	0.7%
CS(=O)(=O)CCNCc1ccc(-c2ccc3ncnc(Nc4ccc(OCc5ccccc5)c(C(F)(F)F)c4)c3c2)o1	-6.09%	3.53%	4.36%	2.52%	1.86%	3.06%	3.52%	1.47%	1.16%	0.54%	3.7%	1.76%	1.84%	12.5%	71.2%	9.52%	50.1%	17.8%	41.7%	2.35%
COc1ccc2c(-c3ccnc(Nc4cccc(OC(F)(F)F)c4)n3)cnn2n1	-4.65%	3.16%	4.41%	0.75%	8.05%	7.26%	7.21%	1.66%	2.02%	8.18%	12.2%	1.53%	3.16%	1.3%	2.97%	4.17%	5.43%	2.8%	4.76%	2.35%
[O-][S+]1CCN(Cc2ccc(-c3ccc4ncnc(Nc5ccc(OCc6cccc(F)c6)c(Cl)c5)c4c3)o2)CC1	-4.13%	1.74%	7.66%	7.13%	7.73%	4.81%	7.3%	-0.42%	0.99%	6.74%	5.15%	2.52%	2.37%	81.3%	83.5%	88.1%	99.1%	77.5%	95.7%	7.36%
COc1ccc(-c2cc(-c3c[nH]nc3-c3ccccn3)ccn2)cc1	-5.64%	4.09%	3.9%	-1.41%	5.27%	6.49%	7.25%	2.09%	1.28%	7.77%	10.3%	2.09%	3.66%	1.65%	6.06%	1.51%	8.95%	4.61%	4.33%	2.05%
CCn1c(-c2nonc2N)nc2c(C#CC(C)(C)O)nc(OC[C@H](N)c3ccccc3)cc21	-3%	3.73%	2.85%	3.88%	5.18%	2.66%	2.72%	0.09%	0.56%	-1.53%	2.13%	1.12%	1.65%	2.01%	13.4%	1.93%	1.86%	-0.13%	2.36%	1.22%
COc1cc(N2CCN(C(C)C)CC2)ccc1Nc1nc(Nc2ccc(F)cc2C(N)=O)c2cc[nH]c2n1	42.4%	1.9%	3.73%	1.88%	5.02%	4.84%	31.2%	-0.63%	-0.07%	1.42%	0.44%	0.99%	0.35%	5.2%	–	1.78%	39.2%	3.8%	23.1%	26.4%
O=C(O[C@H]1CN[C@H](C#Cc2cc3ncnc(Nc4ccc(Cc5ccccc5)cc4)c3s2)C1)N1CCOCC1	-7.04%	5.97%	48.5%	1.38%	4.65%	-0.08%	18.2%	-0.44%	1.44%	-1.2%	2.39%	-1.8%	-1.26%	27.8%	69.9%	1.68%	11.4%	15.1%	26.9%	1.18%
CN(C)CCOc1ccc(-c2nc(-c3ccncc3)c(-c3ccc4c(c3)CC/C4=N\O)[nH]2)cc1	-4.92%	2.07%	6.18%	2.12%	3.36%	4.89%	12.4%	0.76%	1.19%	6.25%	2.75%	1.41%	0.64%	2.89%	2.4%	5%	9.64%	2.57%	8.13%	2.18%
c1cc(-c2cnn3nc(N4CCOCC4)ccc23)nc(NC2CC2)n1	-5.65%	2.34%	7.51%	0.89%	2.31%	6.35%	7.89%	1.63%	2.33%	10.8%	5.31%	1.38%	3.9%	4.04%	6.33%	5.72%	2.16%	3.88%	2.28%	2.15%
Cc1cccc(Nc2ncc(-c3ccccc3)o2)c1	-3.9%	3.13%	6.39%	4.13%	6.25%	2.06%	0.15%	0.69%	1.31%	1.12%	0.89%	0.22%	0.44%	2.11%	2.82%	0.79%	2.98%	-0.45%	1.8%	0.73%
